Compound activity (PubChem)
NOMO-1 viab – NOMO-1 AML cell viability reduction, primary screen, STK33 inhibitor project, CellTiter-Glo luminescence. NOMO-1 AML viability, 72 h. inhibition, % (concentration not given with the values). hit rate 7.5% among 37,000. AID 2330, 2010; in the data active = inhibition above about 80%; inconclusive = no clear call, values can overlap the other calls
MITF inh – inhibitors of MITF, primary screen, MITF inhibitor project, cell-based, luminescence; TRPM1 promoter luciferase, 24 h; inhibition, % (concentration not given with the values); hit rate 0.28% among 37,000; in the data active = inhibition above about 85%; inconclusive = no clear call, values can overlap the other calls; inactive = below about 68%;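 also: human melanocyte line stably carrying TRPM1 promoter luciferase reporter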
Hedgehog inh – Hedgehog pathway signaling inhibitors, primary screen, luminescence, Shh-LIGHT2 cells, Gli-luciferase; Shh-LIGHT2 Gli-luciferase reporter, 30 h; inhibition, % (test concentration not listed); hit rate 2.1% among 22,000; AID 2313, 2010;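 active = mean inhibition across valid replicates above about 65%, limit read from the data; inconclusive = mean under the limit, yet half or more replicates past it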;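 also: pathway switched on by Shh-conditioned medium diluted 1 in 25 in low serum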
Numbers without * were called inactive; i = inactive; ? = inconclusive; nt = no result shown. Only some compounds are listed: those with a hit (about 7.8% of all), similar ones and a draw of the others.

SMILES	NOMO-1 viab	MITF inh	Hedgehog inh
C[C@@H]1CCCCO[C@@H](CN(C)Cc2ccc(Cl)c(Cl)c2)[C@@H](C)CN([C@H](C)CO)C(=O)c2cc(NC(=O)Nc3ccc(C(F)(F)F)cc3)ccc2O1	105*	-4	nt
COc1ccc(-c2cc(=O)c3cc(OCC(=O)Nc4ccc(C)cc4C)ccc3o2)cc1	36	-1	nt
C=C1C(=O)O[C@@H]2[C@H]3C(C)=CC(=O)C3=C(C)C[C@H](O[C@@H]3O[C@H](CO)[C@@H](O)[C@H](O)[C@H]3O)[C@@H]12	3	-10	-8
C[C@H](CO)N1C[C@H](C)[C@H](CN(C)Cc2ccc(-c3ccccc3)cc2)Oc2c(NC(=O)C3CCCCC3)cccc2C1=O	119*	0	0
CCNC(=O)c1c(NC(=O)COc2cccc3ccccc23)sc2c1CCCC2	6	6	nt
Cc1oc2c(c1C(=O)NCCC(C)C)C(=O)c1ccccc1C2=O	140*	?	90*
O=C(CN1C(=O)c2ccc([N+](=O)[O-])cc2C1=O)Nc1ccccc1-c1ccccc1	11	-20	nt
C[C@@H]1CN([C@@H](C)CO)C(=O)c2cccc(NC(=O)Nc3ccc(C(F)(F)F)cc3)c2O[C@@H]1CN(C)C(=O)Nc1cccc2ccccc12	66	8	-5
CC(=C/C(=O)O)/C=C/c1ccccc1	29	0	nt
CCC(=O)Nc1ccc(Cl)c(NC(=O)COc2cccc3ccccc23)c1	-1	-1	nt
NC(=O)N/N=C/c1ccc([N+](=O)[O-])o1	50	-2	5
Cc1ccccc1-c1nc(S(=O)(=O)c2ccc(Cl)cc2)c(NCc2cccnc2)o1	-1	10	nt
O=C(CSc1nnc(-c2ccncc2)n1-c1ccccc1)Nc1ccc(C(F)(F)F)cc1	17	-3	nt
CCC(C)C1NC(=O)C(CC(C)C)NC(=O)C(CC(=O)O)NC(=O)C(C(C)C)NC(=O)C(CC(C)C)NC(=O)C(CC(C)C)NC(=O)C(CCC(N)=O)NC(=O)CC(CCCCCCCCCC(C)C)OC1=O (stereo unspecified)	nt	nt	77*
C[C@@H]1CCCCO[C@H](CN(C)C)[C@@H](C)CN([C@H](C)CO)C(=O)c2cc(NC(=O)Nc3ccc(C(F)(F)F)cc3)ccc2O1	13	-15	-57
C[C@@H]1CN([C@@H](C)CO)C(=O)Cc2cc(NC(=O)Nc3ccc(C(F)(F)F)cc3)ccc2O[C@@H]1CN(C)Cc1ccc2c(c1)OCO2	122*	10	14
CC(Oc1ccc(F)cc1)C(=O)Nc1sc2c(c1C(N)=O)CCCC2 (stereo unspecified)	89*	-18	nt
COc1ccc(NC(=O)Cn2cnc3sc(-c4ccccc4)cc3c2=O)c([N+](=O)[O-])c1	0	-12	nt
Cc1cccc(C(=O)NN(c2ccccc2)c2ccccc2)c1	59	3	95*
COc1cc(=O)oc(C(C)C(C)O)c1CO (stereo unspecified)	-5	4	11
CCOc1ccc(-c2nc3ccc(-c4nc5ccc(N6CCN(C)CC6)cc5[nH]4)cc3[nH]2)cc1	116*	79	i
C[C@H]1CN([C@@H](C)CO)C(=O)Cc2cc(NC(=O)Nc3cccc4ccccc34)ccc2O[C@@H]1CN(C)Cc1ccc(C(=O)O)cc1	3	3	-22
c1ccc(C(c2ccccc2)N2CCC2)cc1	19	-10	-11
COc1ccc(Cl)cc1NC(=O)CN(C)S(=O)(=O)c1c(C)cc(C)cc1C	18	4	nt
O=C1NCN(c2ccccc2)C12CCN(CCCC(c1ccc(F)cc1)c1ccc(F)cc1)CC2	114*	-2	84*
SMILES	NOMO-1 viab	MITF inh	Hedgehog inh
C[C@@H]1CN([C@@H](C)CO)C(=O)c2cc(NC(=O)Nc3ccc(F)cc3)ccc2O[C@H]1CN(C)Cc1ccc(Cl)c(Cl)c1	125*	41	nt
COc1ccc(-c2coc3cc(O)ccc3c2=O)c(OC)c1	-2	-6	80*
CNC(=O)CN(c1cc([N+](=O)[O-])ccc1OC)S(C)(=O)=O	1	-3	nt
COc1ccc(CN(C)C[C@H]2Oc3ccc(NC(=O)CCCCCC(=O)Nc4ccccc4N)cc3CC(=O)N([C@@H](C)CO)C[C@H]2C)cc1	75	7	nt
CCC(Sc1nnc(-c2ccc([N+](=O)[O-])cc2)n1C)C(=O)Nc1ccc(Br)cc1 (stereo unspecified)	23	6	nt
COc1ccc(OC)c(NC(=O)CN(c2ccc(Br)c(C)c2)S(C)(=O)=O)c1	31	3	nt
C[C@@H]1CN([C@@H](C)CO)C(=O)c2cc(NC(=O)Nc3ccc(F)cc3)ccc2O[C@@H]1CN(C)C(=O)Nc1cccc2ccccc12	69	-1	8
CC(C)NC(=O)Nc1cccc2c1O[C@@H](CN(C)S(=O)(=O)c1ccc(Cl)cc1)[C@@H](C)CN([C@@H](C)CO)C2=O	9	16	96*
C[C@@H]1CN([C@H](C)CO)C(=O)Cc2cc(NC(=O)Nc3ccccc3)ccc2O[C@@H]1CN(C)CC1CCCCC1	104*	7	nt
C[C@@H]1CCCCO[C@@H](CN(C)S(=O)(=O)c2ccc(F)cc2)[C@@H](C)CN([C@H](C)CO)C(=O)c2cc(NS(=O)(=O)c3ccc(Cl)cc3)ccc2O1	112*	45	-53
CCCCC[C@@H](O)CC(=O)CCc1ccc(O)c(OC)c1	30	-11	-14
C[C@H]1CN([C@@H](C)CO)C(=O)c2cccc(NS(=O)(=O)c3ccc(Cl)cc3)c2O[C@@H]1CN(C)Cc1ccc(C(=O)Nc2ccccc2N)cc1	126*	28	nt
C[C@H]1CN([C@@H](C)CO)C(=O)c2cccc(NC(=O)Nc3ccc(C(F)(F)F)cc3)c2O[C@@H]1CN(C)Cc1ccc2c(c1)OCO2	109*	19	-9
C[C@H]1O[C@@H](O[C@H]2[C@@H](O)C[C@H](O[C@H]3[C@@H](O)C[C@H](O[C@H]4CC[C@@]5(C)[C@H](CC[C@@H]6[C@@H]5C[C@@H](O)[C@]5(C)[C@@H](C7=CC(=O)OC7)CC[C@]65O)C4)O[C@@H]3C)O[C@@H]2C)C[C@H](O)[C@@H]1O	120*	45	-20
CC12CC3CC(C1)CC(NC(=O)c1ccc(Cl)cc1Cl)(C3)C2	115*	34	-60
C[C@H]1CN([C@@H](C)CO)C(=O)Cc2cc(NC(=O)CCC(F)(F)F)ccc2O[C@@H]1CN(C)Cc1ccc(C(=O)Nc2ccccc2N)cc1	43	5	nt
C[C@H]1CN([C@@H](C)CO)C(=O)Cc2cc(NC(=O)Nc3ccc(F)cc3)ccc2O[C@@H]1CN(C)CC1CC1	8	-3	17
CC(C)C(NS(=O)(=O)c1ccccc1F)C(=O)O (stereo unspecified)	3	-16	nt
Cc1sc(NC(=O)COc2ccc(Cl)cc2Br)c(C(N)=O)c1C	14	-38	nt
CN1C(=O)C(C(=O)NC(C)(C)C)C2CC1(C)Oc1ccccc12 (stereo unspecified)	-4	15	-33
Cc1ccc(NC(=S)C(C#N)C(N)=O)cc1Cl (stereo unspecified)	108*	-7	39
